From PMC4336329 (PLoS ONE, 2015)
About 14,000 (4.5%) of roughly 310,000 compounds showed an effect of 50% or more. The effect is printed as a negative number. The full list was thinned out, with strong results kept by preference.

Target: human ether-à-go-go-related gene (hERG) potassium channel (human, UniProt Q12809)
Experiment: primary screen, population patch clamp on CHO cells stably expressing hERG; higher = less effect of the substance
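Further: peak tail current of the secondary pulse compared with the same well before compound.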

Chain of human ether-à-go-go-related gene (hERG) potassium channel (Q12809 whole entry, looked up): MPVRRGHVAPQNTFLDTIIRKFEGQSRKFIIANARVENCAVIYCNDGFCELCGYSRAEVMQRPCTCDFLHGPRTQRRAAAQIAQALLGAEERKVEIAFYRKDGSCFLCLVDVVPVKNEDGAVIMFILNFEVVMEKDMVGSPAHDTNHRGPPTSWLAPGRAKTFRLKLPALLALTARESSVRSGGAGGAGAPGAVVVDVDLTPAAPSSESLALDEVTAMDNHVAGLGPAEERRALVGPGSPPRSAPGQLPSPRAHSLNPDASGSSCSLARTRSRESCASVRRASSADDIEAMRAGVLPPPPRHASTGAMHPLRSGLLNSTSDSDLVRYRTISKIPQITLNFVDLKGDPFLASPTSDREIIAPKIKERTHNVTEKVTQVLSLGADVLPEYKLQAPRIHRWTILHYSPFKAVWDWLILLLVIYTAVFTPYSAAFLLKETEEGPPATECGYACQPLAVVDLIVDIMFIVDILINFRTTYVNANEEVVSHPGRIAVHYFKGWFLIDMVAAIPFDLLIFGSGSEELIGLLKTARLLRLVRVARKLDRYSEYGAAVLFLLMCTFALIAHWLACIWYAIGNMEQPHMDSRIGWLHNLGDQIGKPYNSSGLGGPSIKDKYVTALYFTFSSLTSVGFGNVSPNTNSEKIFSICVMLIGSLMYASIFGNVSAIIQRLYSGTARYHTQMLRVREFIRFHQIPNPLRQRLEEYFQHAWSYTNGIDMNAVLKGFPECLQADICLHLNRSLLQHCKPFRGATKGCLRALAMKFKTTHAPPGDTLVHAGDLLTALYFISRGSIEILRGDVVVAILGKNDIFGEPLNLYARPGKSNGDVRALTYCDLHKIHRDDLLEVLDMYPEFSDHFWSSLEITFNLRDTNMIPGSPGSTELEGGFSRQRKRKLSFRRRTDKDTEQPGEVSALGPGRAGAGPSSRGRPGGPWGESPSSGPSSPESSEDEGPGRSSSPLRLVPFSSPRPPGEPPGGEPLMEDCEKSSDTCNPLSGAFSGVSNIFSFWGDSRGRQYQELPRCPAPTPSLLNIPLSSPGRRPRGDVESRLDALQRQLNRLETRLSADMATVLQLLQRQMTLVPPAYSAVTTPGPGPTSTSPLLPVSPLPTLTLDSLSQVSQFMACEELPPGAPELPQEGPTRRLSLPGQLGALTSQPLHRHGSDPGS

| Structure (SMILES) | hERG current change (%, negative = inhibition) at 10uM [%] |
| --- | --- |
| Cc1ccc2c(C)nc(N/C(N)=N/S(=O)(=O)c3ccc([N+](=O)[O-])cc3)nc2c1 | -13.1 |
| CC(C)c1ccc(/C=C2\SC(=S)N(CCC(=O)N3CCCCC3CCO)C2=O)cc1 (stereo not drawn) | 20.3 |
| O=c1cc2c(nn1Cc1ccccc1)-c1ccccc1CC2 | -17.6 |
| CCOc1cc2c(cc1OCC)-n1cccc1C(c1ccc(OC)c(OC)c1)NC2.Cl (stereo not drawn) | -30.2 |
| CC(C)CNc1nc(Oc2ccc(=O)[nH]n2)nc(N2CCOCC2)n1 | 7.99 |
| COc1ccc(NC(=O)CN(C)Cc2cccs2)cc1Cl | -15.7 |
| COc1ccc(S(=O)(=O)N2CCC(C)CC2)cc1N(C)S(=O)(=O)c1ccccc1 | -2.12 |
| c1ccc2c(CCNc3ncnc4nc[nH]c34)cccc2c1 | -6.53 |
| COc1ccc(NC(=O)CSc2ccc3nnc(-c4cccnc4)n3n2)cc1OC | 1.17 |
| COc1cccc(CN2CCN(Cc3cc(OC)c(OC)cc3OC)CC2)c1.O=C(O)C(=O)O | -29.1 |
| CC1CCCCC1NC(=O)Cn1c(=O)oc2cc(S(=O)(=O)N3CCCC3)ccc21 (stereo not drawn) | 18.8 |
| CC(=O)NNc1nc(-c2ccccc2)c2cc(Br)ccc2n1 | 5.01 |
| COc1ccc(Cl)cc1NC(=O)CNc1ccccc1CN(C)C1CCCCC1 | -37.9 |
| CC(C)(C)C(=O)OCCn1c(=O)c2cc3c(=O)n(CCOC(=O)C(C)(C)C)c(=O)c3cc2c1=O | 25.5 |
| O=C(c1ccc2c3c(cccc13)CC2)C1CCCN(C(=O)c2ccc(=O)[nH]c2)C1 (stereo not drawn) | 4.99 |
| CCOC(=O)C(=O)Nc1ccc(S(=O)(=O)N2CCOCC2)cc1OC | 4.78 |
| COc1ccccc1NC(=O)Nc1ncccc1C | -1.09 |
| COc1ccccc1Nc1nc(N)nc(CSC(=S)N2CCN(c3ccccc3)CC2)n1 | 6.86 |
| CCn1nc(C)c(CN2CCC(n3nccc3NC(=O)Cc3ccccc3)CC2)c1C | 6.57 |

| Structure (SMILES) | hERG current change (%, negative = inhibition) at 10uM [%] |
| --- | --- |
| Cc1ccc(OCCNC(=O)C2CC(=O)N(c3ccc(C)cc3)C2)cc1 (stereo not drawn) | -4.5 |
| CCCn1cc([C@@H]2C[C@H]3CN(Cc4cccc(Cl)c4)C(=O)[C@]34CCCN24)c(C)n1 | -67.3 |
| CC1(C)Cc2cccc(OCC(=O)N3CCN(c4ccccc4Cl)CC3)c2O1 | -64.3 |
| O=C(C1CCCN1S(=O)(=O)c1cccc2nsnc12)N1CCN(c2ccc(F)cc2)CC1 (stereo not drawn) | -69.3 |
| Cc1nn(-c2ccccc2)nc1C(=O)Nc1ccc2[nH]ncc2c1 | 6.02 |
| C/C=C/c1ccc(OCC(=O)Nc2cc(S(=O)(=O)N3CCOCC3)ccc2N2CCCC2)c(OC)c1 | 3.81 |
| Cc1c(Cl)c([N+](=O)[O-])nn1Cc1ccc(C(=O)N/N=C\c2cc(Cl)ccc2O)o1 | 14.9 |
| CCSCCOC(=O)C1=C(C)NC(=O)NC1c1ccc2c(c1)OCO2 (stereo not drawn) | -13.4 |
| CC(=O)c1ccc(N2CCN(C(=O)Nc3ccc(F)cc3)CC2)cc1 | -24.5 |
| OC1CCCN(CC(O)COc2ccc(-c3ccccc3)cc2)C1 (stereo not drawn) | -52.9 |
| O=C1N(c2ccccc2)C[C@@H]2C[C@@H](c3cccs3)N3CCC[C@@]123 | -11.5 |
| O=C(CSc1nnc(NC2CCCCC2)s1)NC1CCS(=O)(=O)C1 (stereo not drawn) | -0.507 |
| CC(C)Oc1ccc(CN2CCCC(CO)(Cc3ccccc3)C2)cc1CO (stereo not drawn) | -43.1 |
| CCCCN(CC)CCCNC(=O)c1ccc(CS(=O)(=O)c2c(Cl)cccc2Cl)o1 | -55.4 |
| COc1ccc(C(CC(=O)N2CCCCC2)C(C)C)cc1 (stereo not drawn) | 15.8 |
| O=C(c1cccc([N+](=O)[O-])c1)N1CCN(c2cccc(Cl)c2)CC1 | -57.4 |
| CCOc1cc2[nH]c(=S)n(CCCOC)c(=O)c2cc1OCC | -12.1 |
| COc1cc(Cl)ccc1NC(=S)N(CCN(C)C)C(C)c1ccncc1 (stereo not drawn) | -39.2 |
| COc1ccc(NC(=O)COC(=O)c2cc([N+](=O)[O-])ccc2N2CCOCC2)cc1 | -29.3 |

| Structure (SMILES) | hERG current change (%, negative = inhibition) at 10uM [%] |
| --- | --- |
| O=C(Cc1ccccc1)NC(NC(=O)Cc1ccccc1)c1cccc([N+](=O)[O-])c1 | 4.27 |
| CCN1CCN(c2cc(C)nc(-c3ccccc3O)n2)CC1 | -58.9 |
| CC(C)n1c(SCC(=O)N2CCN(C)CC2)nc2c1c(=O)n(C)c(=O)n2C | 2.15 |
| CCCc1cc(=O)oc2cc(C)cc(OC(C)C(=O)NCc3ccncc3)c12 (stereo not drawn) | -69.5 |
| CC[N+](CC)(CC#Cc1ccccc1)CC#Cc1ccccc1.[Br-] | -69.8 |
| CC(C)NC(=O)[C@H](CSCc1ccccc1)N1Cc2ccccc2C1=O | -40 |
| CC1CCCCC1NC(=O)CC1Oc2ccccc2NC1=O (stereo not drawn) | 0.244 |
| CC(C)(C)C(=O)N1CCN(c2ccc([N+](=O)[O-])c(NCc3cccnc3)c2)CC1 | -29.3 |
| COc1ccc2c(c1)C(c1ccccc1)=NNC(c1ccco1)=N2 | -15.7 |
| O=C(CSc1ccc2nnc(-c3cccnc3)n2n1)Nc1ccccc1 | -17.8 |
| CCOC(=O)c1c(CN(CC)CC)n(-c2ccccc2)c2ccc(O)cc12 | -66.7 |
| Cc1cccc(C(=O)O/N=C2/CC3CCC2(C)C3(C)C)c1 (stereo not drawn) | -11 |
| COc1cccc(CC2(CO)CCCN(Cc3cn[nH]c3-c3ccccc3)C2)c1 (stereo not drawn) | -49.9 |
| O=C(Nn1c(SCc2cccc([N+](=O)[O-])c2)nc2ccccc2c1=O)c1ccccc1 | -1.31 |
| CCN(Cc1ccccc1)c1ccc(/C=N/N=C(N)N)cc1 | -25 |
| O=C(NCc1ccccc1CN1CCCC1)c1cccc(S(=O)(=O)N2CCOCC2)c1 | -44.5 |
| Cc1ccc(S(=O)(=O)/N=C(/Nc2c(C)n(C)n(-c3ccccc3)c2=O)c2ccc(Cl)cc2)cc1 | -57 |
| COc1cc(C(Nc2ccc3c(c2)OCO3)C(=O)NC2CCCCC2)cc(OC)c1OC (stereo not drawn) | -61.7 |
| Cc1ccc2nc(SCc3nc4c(cnn4-c4ccccc4)c(=O)[nH]3)[nH]c2c1 | 15.3 |
